Laboratory results: PubChem BioAssay (NCATS)
Inconclusive results are not listed. Activity calls are given as the source filed them. The call rests on the fitted dose curve; in most records, active means well fitted curve in the direction sought with a large enough effect; inconclusive means small, poorly fitted or top-dose-only effect, or another doubt; inactive means no such curve, though single readings can be large; an effect the other way counts as inactive or inconclusive.

Tests used:
Es-2 = experiment: Primary qHTS to identify gynecologic anti-cancer compounds using libraries of approved drugs and bioactive compounds (AID 1345084); conditions: Gynecologic cancer cell panel viability, ATPlite luminescence, 48 h; series mostly up to 57.5 µM; further: nearly all actives have a fitted effect of over 55% in size
Method in brief: (§1)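 In this quantitative HTS, cell killing is estimated from loss of ATP-dependent luciferase light. Cells see five compound concentrations over a 48 h exposure.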

HeLa = experiment: as above; conditions: Gynecologic cancer cell panel viability, ATPlite luminescence, 48 h; series mostly up to 57.5 µM
Method in brief: as §1

Hek293T = experiment: as above; conditions: Gynecologic cancer cell panel viability, ATPlite luminescence, 48 h, control line for the selectivity index; series mostly up to 57.5 µM
Method in brief: as §1

JEG-3 = experiment: as above; conditions: Gynecologic cancer cell panel viability, ATPlite luminescence, 48 h; series mostly up to 57.5 µM
Method in brief: as §1

OV90 = experiment: as above; conditions: Gynecologic cancer cell panel viability, ATPlite luminescence, 48 h; series mostly up to 57.5 µM
Method in brief: as §1

PA-1 = experiment: as above; conditions: Gynecologic cancer cell panel viability, ATPlite luminescence, 48 h; series mostly up to 57.5 µM
Method in brief: as §1

SKOV3 = experiment: as above; conditions: Gynecologic cancer cell panel viability, ATPlite luminescence, 48 h; series mostly up to 57.5 µM
Method in brief: as §1

Tov-21-G = experiment: as above; conditions: Gynecologic cancer cell panel viability, ATPlite luminescence, 48 h; series mostly up to 57.5 µM
Method in brief: as §1

Tov112D = experiment: as above; conditions: Gynecologic cancer cell panel viability, ATPlite luminescence, 48 h; series mostly up to 57.5 µM
Method in brief: as §1

[1] = qHTS assay to identify inhibitors of the type 1 interferon - major histocompatibility complex class I in skeletal muscle: Counter screen cell viability and HiBit confirmation (AID 1347412); conditions: iHSKM muscle cells + IFN-b, HiBiT or CellTiter-Glo, 24 h, at 45.9 µM (top of the series); further: nearly all actives have a fitted effect of over 60% in size
Method in brief: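 Luminescence read-out: Nano-Glo HiBiT lytic signal from C-terminally HiBiT-tagged HLA-B in CRISPR-edited human myoblasts, plus CellTiter Glo ATP as viability counter screen. IFN-beta 4.0 ng/ml; 24 hrs treatment at 37 C, 5% CO2.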

[2] = Drug repurposing screens with cells derived from glioblastoma tumor samples (AID 1345199); conditions: GBM patient neurospheres viability, ATP luminescence, 48 h; further: nearly all actives have a fitted effect of over 40% in size; further: potency means the concentration at half of the fitted maximal effect
Method in brief: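 Four patient lines of CD133+ GBM neurospheres were screened at several concentrations; hits were retested in those lines plus three slower-growing GBM lines, using 48-hour treatment and ATP-based viability.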
On the % scale 0 is the no-effect control and ±100 the full control effect.

O[C@@H](COc1cccc2ncccc12)CN1CCN(C2c3ccccc3[C@@H]3[C@H](c4ccccc42)C3(F)F)CC1 (stereo not given in full)
inactive: Potency (Es-2) | Potency (HeLa) | Potency (Hek293T) | Potency (JEG-3) | Potency (OV90) | Potency (PA-1) | Potency (SKOV3) | Potency (Tov-21-G) | Potency (Tov112D)

Cc1ccccc1-n1c(Cn2nc(-c3cccc(O)c3)c3c(N)ncnc32)nc2cccc(C)c2c1=O
inactive: Potency (Es-2) | Potency (HeLa) | Potency (Hek293T) | Potency (JEG-3) | Potency (OV90) | Potency (PA-1) | Potency (SKOV3) | Potency (Tov-21-G) | Potency (Tov112D) | activity change, negative = inhibition ([1]; Viability) 7.45%

CCCCC[C@H](O)C=C[C@H]1[C@H](O)CC(=O)[C@H]1CC=CCCCC(=O)O
inactive: Potency (Es-2) | Potency (HeLa) | Potency (Hek293T) | Potency (JEG-3) | Potency (OV90) | Potency (PA-1) | Potency (SKOV3) | Potency (Tov-21-G) | Potency (Tov112D)

C[C@@]1(c2cc(-c3cncnc3)c(F)cc2F)CCSC(N)=N1
inactive: Potency (Es-2) | Potency (HeLa) | Potency (Hek293T) | Potency (JEG-3) | Potency (OV90) | Potency (PA-1) | Potency (SKOV3) | Potency (Tov-21-G) | Potency (Tov112D)

CNC(=O)c1ccc2c(C(=Nc3cccc(CN(C)C)c3)c3ccccc3)c(O)[nH]c2c1
inactive: Potency (Es-2) | Potency (HeLa) | Potency (Hek293T) | Potency (JEG-3) | Potency (OV90) | Potency (PA-1) | Potency (SKOV3) | Potency (Tov-21-G) | Potency (Tov112D) | activity change, negative = inhibition ([1]; HiBiT) -0.844% | activity change, negative = inhibition ([1]; Viability) -1.9%

O=S(=O)(O)c1ccc2cc(N=Nc3cc(S(=O)(=O)O)c4cccnc4c3O)ccc2c1
inactive: Potency (Es-2) | Potency (HeLa) | Potency (Hek293T) | Potency (JEG-3) | Potency (OV90) | Potency (PA-1) | Potency (SKOV3) | Potency (Tov-21-G) | Potency (Tov112D)

c1ccc(-c2oc3ncnc(NC[C@@H]4CCCO4)c3c2-c2ccccc2)cc1
inactive: Potency (Es-2) | Potency (HeLa) | Potency (Hek293T) | Potency (JEG-3) | Potency (OV90) | Potency (PA-1) | Potency (SKOV3) | Potency (Tov-21-G)

COc1cc(Nc2nc3ccccc3nc2NS(=O)(=O)c2ccc(NC(=O)c3ccc(C)c(OC)c3)cc2)cc(OC)c1
inactive: Potency (Es-2) | Potency (HeLa) | Potency (Hek293T) | Potency (JEG-3) | Potency (OV90) | Potency (PA-1) | Potency (SKOV3) | Potency (Tov-21-G) | Potency (Tov112D)

O=C(c1ccc(C(=O)N2CCC(N3CCCC3)CC2)c(Nc2ccccc2)c1)N1CCC(N2CCCC2)CC1
inactive: Potency (Es-2) | Potency (HeLa) | Potency (Hek293T) | Potency (JEG-3) | Potency (OV90) | Potency (PA-1) | Potency (SKOV3) | Potency (Tov-21-G) | Potency (Tov112D)

CN1C(=O)C(Cc2c[nH]c3ccccc23)NC1=S (stereo not given)
inactive: Potency (Es-2) | Potency (HeLa) | Potency (Hek293T) | Potency (JEG-3) | Potency (OV90) | Potency (PA-1) | Potency (SKOV3) | Potency (Tov-21-G) | Potency (Tov112D)

NC(=O)c1ccc(N(C(N)=O)c2c(F)cccc2F)nc1-c1ccc(F)cc1F
inactive: Potency (Es-2) | Potency (HeLa) | Potency (Hek293T) | Potency (JEG-3) | Potency (OV90) | Potency (PA-1) | Potency (SKOV3) | Potency (Tov-21-G) | Potency (Tov112D)

c1ccc(CNc2nc(N3CCOc4ccccc43)nc3c2CCCC3)cc1
inactive: Potency (Es-2) | Potency (HeLa) | Potency (Hek293T) | Potency (JEG-3) | Potency (OV90) | Potency (PA-1) | Potency (SKOV3) | Potency (Tov-21-G) | Potency (Tov112D)

CN(C)CCN(Cc1ccc(Cl)cc1)c1ccccn1
active: Potency ([2]; tumour line A) 10 µM
inactive: Potency (Es-2) | Potency (HeLa) | Potency (Hek293T) | Potency (JEG-3) | Potency (OV90) | Potency (PA-1) | Potency (SKOV3) | Potency (Tov-21-G) | Potency (Tov112D) | activity, negative = cell killing ([2]; at 20 µM (top of the series), tumour line C) -14.6% | activity, negative = cell killing ([2]; at 21.2 µM (top of the series), tumour line B) -16.9%

CN(C)CCOc1cc(-c2cn[nH]c2)ccc1NC(=O)C1COc2ccccc2O1 (stereo not given)
inactive: Potency (Es-2) | Potency (HeLa) | Potency (Hek293T) | Potency (JEG-3) | Potency (OV90) | Potency (PA-1) | Potency (SKOV3) | Potency (Tov-21-G) | Potency (Tov112D)

COc1nccc(-c2c(-c3ccc(F)cc3)ncn2C2CCC(O)CC2)n1 (stereo not given)
inactive: Potency (Es-2) | Potency (HeLa) | Potency (Hek293T) | Potency (JEG-3) | Potency (PA-1) | Potency (SKOV3) | Potency (Tov-21-G) | Potency (Tov112D)

Cc1ccccc1C(C(=O)NC1CCCCC1)N(C(=O)CNc1ccc(C#N)cc1)c1cccc(F)c1 (stereo not given)
inactive: Potency (Es-2) | Potency (HeLa) | Potency (Hek293T) | Potency (JEG-3) | Potency (OV90) | Potency (SKOV3) | Potency (Tov-21-G) | Potency (Tov112D)

C[C@H](c1ccc(F)cc1CCCC(=O)O)N(c1cc(F)ccc1F)S(=O)(=O)c1ccc(Cl)cc1
inactive: Potency (Es-2) | Potency (HeLa) | Potency (Hek293T) | Potency (JEG-3) | Potency (OV90) | Potency (Tov-21-G) | Potency (Tov112D)

COc1nc(C)cnc1NS(=O)(=O)c1cccnc1-c1ccc(-c2nnco2)cc1
inactive: Potency (Es-2) | Potency (HeLa) | Potency (Hek293T) | Potency (JEG-3) | Potency (OV90) | Potency (PA-1) | Potency (Tov-21-G) | Potency (Tov112D)

CC(C)(OCc1nn(Cc2ccccc2)c2ccccc12)C(=O)O
inactive: Potency (Es-2) | Potency (HeLa) | Potency (Hek293T) | Potency (JEG-3) | Potency (OV90) | Potency (PA-1) | Potency (Tov-21-G) | Potency (Tov112D)
